In the library only some 6.9% were active in any assay of this set; here they are far more common.
KB-V1 MDR tox = qHTS assay for MDR1-selective chemotherapeutics: Primary screen using the drug-selected MDR subline cells KB-V1; KB-V1 MDR cells viability, CellTiter-Glo, 72 h; Potency, µM (doses to about 46.1 µM), actives largely listed as cytotoxic; 3.4% of 400,000 active; AID 1347076, 2019; note: potency is the fitted concentration of half-maximal effect; % is set by controls: 0 for no effect and ±100 for the full control effect; nearly all actives have a fitted effect of over 60% in size
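Cytotoxicity toward P-gp-expressing KB-V1 cells was determined as loss of CellTiter-Glo luminescence after 72 h at 37 degrees C. Compounds were tested in quantitative HTS format across a concentration range, with curves fitted to normalized data.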
KB-3-1 tox = qHTS assay for MDR1-selective chemotherapeutics: Primary screen using the parental adenocarcinoma cell KB-3-1 | 1.4% of 400,000 active | KB-3-1 viability, CellTiter-Glo ATP luminescence, 72 h | Potency, µM (doses to about 46.1 µM), actives largely listed as cytotoxic; note: potency is the fitted concentration of half-maximal effect; % is set by controls: 0 for no effect and ±100 for the full control effect; nearly all actives have a fitted effect of over 60% in size
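72 h, 37 °C compound treatment of KB-3-1 parental cells; CellTiter-Glo added, 10 min, luminescence read. Data corrected against DMSO-only plates and normalized before curve fitting.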
SW480 rereplic = A quantitative high throughput screen for small molecules that induce DNA re-replication in SW480 colon adenocarcinoma cells; AID 624297, 2012; SW480 DNA re-replication, Hoechst DNA content imaging, 48 h; Potency, µM (top dose mostly 46.1 µM), inactives show at the top dose re-replication activation, hits mostly activators; 1.8% of 340,000 active; note: potency is the fitted concentration of half-maximal effect; % of control where 0% means no effect; nearly all actives have a fitted effect of over 55% in size
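First, 250 cells per well were seeded. Next, compound or vehicle (23 nL) was pinned in, plates sat 48 hr at 37 C. Finally Hoechst was added for 40 min before fluorescence scanning.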
Giardia kill = Small Molecules that selectively kill Giardia lamblia: qHTS | activity change, % at 7.66 µM, hits read low | AID 540267, 2011 | 0.15% of 340,000 active | Giardia lamblia trophozoite viability; in the data active = activity change below about -80%; inconclusive = between about -30% and that limit;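 note: parasites exposed to compound for two days anaerobically before the ATP read; % is set by controls: 0 for no effect and ±100 for the full control effect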
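Killing of trophozoites was scored by loss of ATP luminescence after a 48 hrs anaerobic exposure to compounds at 37 deg C, using 100 cells per well.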
S-ASM inh = Inhibitors of Secretory Acid Sphingomyelinase (S-ASM): qHTS | 0.006% of 340,000 active | Potency, µM (titrated, usually from 57.5 µM), for the others: at the highest dose activity change, negative = inhibition, actives largely listed as inhibitors | placental ASM, HMU-PC fluorogenic substrate, 60 min | Sphingomyelin phosphodiesterase (Homo sapiens), P17405; note: potency is the fitted concentration of half-maximal effect
Target sequence (P17405 47-631 limits assumed): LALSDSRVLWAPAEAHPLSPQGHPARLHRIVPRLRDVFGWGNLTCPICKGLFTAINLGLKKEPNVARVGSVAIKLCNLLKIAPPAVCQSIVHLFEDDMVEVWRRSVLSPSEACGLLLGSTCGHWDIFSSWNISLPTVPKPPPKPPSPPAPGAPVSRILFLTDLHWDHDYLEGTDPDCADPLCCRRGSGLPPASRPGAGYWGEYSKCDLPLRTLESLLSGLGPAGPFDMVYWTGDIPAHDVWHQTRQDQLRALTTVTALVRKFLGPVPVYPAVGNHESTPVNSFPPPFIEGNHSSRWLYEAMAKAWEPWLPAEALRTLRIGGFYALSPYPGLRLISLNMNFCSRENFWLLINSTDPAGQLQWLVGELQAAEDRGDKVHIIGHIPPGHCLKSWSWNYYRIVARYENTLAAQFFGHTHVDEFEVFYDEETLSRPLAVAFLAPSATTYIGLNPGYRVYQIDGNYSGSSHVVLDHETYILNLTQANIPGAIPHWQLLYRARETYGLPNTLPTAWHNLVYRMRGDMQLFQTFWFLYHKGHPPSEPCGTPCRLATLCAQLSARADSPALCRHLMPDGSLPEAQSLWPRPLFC
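Steps: dispense placental human ASM, pin compound, wait 10 min at room temperature, add HMU-PC0 substrate at 9 uM final, incubate 60 min at 37 °C, add stop solution raising pH to 10, read fluorescence.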
MCF10A rerep = A quantitative high throughput screen for small molecules that induce DNA re-replication in MCF 10a normal breast cells; Potency, µM (top dose mostly 46.1 µM), inactives show at the highest dose activity, positive = re-replication, usual class: activators; 2.9% of 350,000 active; MCF 10A DNA re-replication, Hoechst nuclear intensity, 48 h; AID 624296, 2012; note: potency is the fitted concentration of half-maximal effect; % of control where 0% means no effect; nearly all actives have a fitted effect of over 50% in size
* = called active by the depositor; i = inactive; ? = inconclusive; . = no result given. Unless noted, calls come from the whole dose curve; as a rule, active = well fitted curve in the direction sought with a large enough effect; inconclusive = small, poorly fitted or top-dose-only effect, or another doubt; inactive = no such curve, though single readings can be large; an effect the other way counts as inactive or inconclusive.

SMILES	KB-V1 MDR tox	KB-3-1 tox	SW480 rereplic	Giardia kill	S-ASM inh	MCF10A rerep
COC(=O)c1ccccc1NC(=O)c1ccc2c(c1)CCN2S(=O)(=O)c1ccc(C)cc1	i	i	.	.	.	.
O=C1NC(=S)SC1=Cc1ccc(Cl)cc1	i	i	?	1	-3%	9.2µM*
COC(=O)c1c(NC(=O)Cn2cnc([N+](=O)[O-])n2)sc2c1CCC(C)C2 (centres undefined)	16µM*	i	13%	-18	-16%	?
COc1cc(-c2cnc3c(NC=O)cc(-c4cccc(NC(C)=O)c4)cn23)cc(OC)c1OC	i	0.37µM*	.	.	.	.
COc1cc(C(=O)N=c2sccn2C)c([N+](=O)[O-])cc1OC	i	i	-15%	3	3%	0%
COC(=O)c1ccc(C(NC(=O)OCc2ccccc2)/C(F)=C/[C@@H](C)C(=O)NCc2ccc(OC)c(OC)c2)cc1 (some centres undefined)	i	?	16µM*	1	-1%	?
O=C(Nc1ccc(Nc2ccccc2)cc1)c1ccc(Cl)cc1	i	i	9%	10	-8%	6%
Cc1ccc2nc(Nc3ccc(C)c(F)c3)c3nncn3c2c1	i	i	.	.	.	.
COC(=O)c1ccc(NC(=O)CCc2c(C)nc3c(c(C)nn3C(C)(C)C)c2C)cc1	i	i	.	.	.	.
COC(=O)c1cc(S(=O)(=O)NCc2cc(OC)c(OC)c(OC)c2)cn1C	i	i	-10%	19	1%	-8%
COc1cc(NS(=O)(=O)c2ccc3c(c2)CCN3S(C)(=O)=O)cc(OC)c1	?	i	.	.	.	.
C/C(=N/NC(=O)c1cccs1)c1ccc(N2CCOCC2)cc1	i	i	0.52µM*	-8	151%	-2%
Cc1ccc(C(=O)N2CC(=O)Nc3ccc(C)cc3C2c2ccccc2)cc1 (centres undefined)	i	i	4%	8	-5%	22%
O=C(Nc1ccc(Cl)cc1)c1nc[nH]c1C(=O)NCCCCNC(=O)c1[nH]cnc1C(=O)Nc1ccc(Cl)cc1	21µM*	?	5%	19	-5%	-12%
Cc1cc2nn(-c3ccc(F)cc3)nc2cc1N	i	i	21µM*	-9	i	21µM*
COc1ccc2cc(C3(C)NC(=O)N(CC(=O)N4CCCCC4)C3=O)ccc2c1 (centres undefined)	i	?	-3%	11	-1%	-20%
Cc1ccc(C(=O)Nc2nc3c(s2)CCCC3)o1	12µM*	?	-5%	?	-9%	3%
CCOCCCn1c(C)nc2c(c1=O)c1nc3ccccc3nc1n2CCC1=CCCCC1	18µM*	?	?	4	i	?
Cc1cccc2c(N=NC(=O)C(C)n3cnc4ccccc4c3=O)c(O)[nH]c12 (centres undefined)	i	i	19%	7	-1%	-18%
CCCCOc1ccccc1C1C(C(=O)OC)=C(C)N(C)C(C)=C1C(=O)OC	9.2µM*	i	8%	-12	-16%	17%
CCCCc1ccc(N=N/C(C(=O)Nc2ccc(NC(C)=O)cc2OC)=C(/C)O)cc1	i	i	-9%	1	22µM*	-2%
O=C(NCCC(=O)N1CCN(c2ccc(F)cc2)CC1)c1ccco1	i	i	-2%	-7	4%	-1%
O=C(CCCCn1c(=O)c2ccccc2n(Cc2ccccc2F)c1=O)NCc1ccc2c(c1)OCO2	i	i	.	.	.	.
CCc1ccccc1NC(=O)CSc1nc2c(c(=O)[nH]1)CN(Cc1ccccc1OC)CC2	i	i	.	.	.	.
COc1cc2c(NC3CCN(C)CC3)nc(N3CCCCC3)nc2cc1OCCOCCN(C)C	i	i	.	.	.	.
O=C1CCCC2=C1C1(CCCC1)N=C(Nc1nc3cc(Br)ccc3o1)N2	i	i	.	.	.	.
O=C(O)COc1ccc2c(c1)O/C(=C\c1ccco1)C2=O	?	i	-6%	11	86%	-1%

High-throughput results (PubChem BioAssay)
